In general, AC50 refers to the midpoint of the concentration-response curve, whichever way the signal moves.

Activity calls are given as the source filed them. The calls were made as follows: active = hit-call score of the fitted dose curve at least 0.9, where 1 is the maximum; inactive = score below 0.9.

Transcription factor Sp1 (Homo sapiens), sequence (P08047 whole entry, looked up): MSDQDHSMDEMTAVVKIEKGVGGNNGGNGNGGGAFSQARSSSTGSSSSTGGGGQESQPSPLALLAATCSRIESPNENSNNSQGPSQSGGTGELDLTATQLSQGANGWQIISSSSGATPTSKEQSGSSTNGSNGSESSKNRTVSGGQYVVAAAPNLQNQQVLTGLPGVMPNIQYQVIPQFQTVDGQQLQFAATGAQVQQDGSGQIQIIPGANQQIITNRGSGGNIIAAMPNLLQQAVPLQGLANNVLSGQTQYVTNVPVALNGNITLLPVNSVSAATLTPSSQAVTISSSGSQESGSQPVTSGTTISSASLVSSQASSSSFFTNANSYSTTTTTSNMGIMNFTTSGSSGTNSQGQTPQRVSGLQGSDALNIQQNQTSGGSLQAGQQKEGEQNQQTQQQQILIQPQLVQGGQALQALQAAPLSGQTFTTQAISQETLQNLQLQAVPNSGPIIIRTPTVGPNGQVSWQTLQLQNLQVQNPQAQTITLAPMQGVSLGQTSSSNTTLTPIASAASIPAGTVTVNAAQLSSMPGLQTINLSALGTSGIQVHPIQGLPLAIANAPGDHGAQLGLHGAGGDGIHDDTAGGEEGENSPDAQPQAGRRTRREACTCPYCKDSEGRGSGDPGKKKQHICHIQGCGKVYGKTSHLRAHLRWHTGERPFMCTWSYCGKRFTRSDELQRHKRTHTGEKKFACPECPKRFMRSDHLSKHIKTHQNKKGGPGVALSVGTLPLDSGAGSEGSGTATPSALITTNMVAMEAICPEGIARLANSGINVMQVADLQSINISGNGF

The assay has as its target Transcription factor Sp1 (Homo sapiens) (UniProt P08047). The experiment in a line: ATG_Sp1_CIS: Attagene CIS-FACTORIAL HepG2 Assay for human Specificity Protein 1 (Sp1) (AID 2282961). As to conditions: HepG2 Sp1 cis-reporter transcription, actives raise or lower the signal. The protocol: ATG_CIS is a cell-based, multiplexed-readout assay that uses HepG2, a human liver cell line, with measurements taken at 24 hours after chemical dosing in a 24-well plate.ATG_Sp1_CIS is one of 52 assay component(s) measured or calculated from the ATG_CIS assay. It is designed to make measurements of mRNA induction, a form of inducible reporter, as detected with fluorescence intensity signals by Reverse transcription polymerase chain reaction (RT-PCR) and Capillary electrophoresis technology.Data from the assay component ATG_Sp1_CIS was analyzed into 1 assay endpoint. This assay endpoint, ATG_Sp1_CIS, was analyzed with bidirectional fitting relative to DMSO as the negative control and baseline of activity. Using a type of inducible reporter, measures of mRNA for gain or loss-of-signal activity can be used to understand the reporter gene at the transcription factor-level as they relate to the gene SP1. Furthermore, this assay endpoint can be referred to as a primary readout, because this assay has produced multiple assay endpoints where this one serves a reporter gene function. To generalize the intended target to other relatable targets, this assay endpoint is annotated to the dna binding intended target family, where the subfamily is zinc finger.
Human liver HepG2 cells are transiently transfected with multiple reporter transcription units (MRTUs) in 6-well plates using FuGene 6 reagent (Roche; 3 ml FuGene/1 mg DNA). The MRTU constructs are regulated by a cis-regulating element (promoter). […] A major difference between the CIS and TRANS system is that in CIS activities of endogenous TFs are measured, whereas the TRANS assay evaluates changes in activities of exogenous, chimeric NR-Gal4 proteins. […] At the end of 24 hour incubation, total RNA was isolated using TriZol reagent (Invitrogen). The isolated RNA is then reverse-transcribed using oligo(dT) primer and Mo-MLV reverse transcriptase (Invitrogen) with DNAse I (Ambion) treatment for 30 min. The one-tenth of the produced cDNA was amplified by PCR using Taq DNA polymerase (Invitrogen) and two reporter sequence-specific primers. The PCR products were fluorescently labeled by primer extension with 6-arboxyfluorescein (6-FAM) 5'-labeled reporter sequence-specific primer (2 min at 95 C, 20 s at 68 C and 10 min at 72 C) and these products were digested with 5U of HpaI (New England Biolabs) for 2h at 37 C. The fragments were purified using Qiaquick PCR columns (Qiagen), analyzed on an ABI 3130xL genetic analyzer (Applied Biosystems) with peak positions identified by using a set of X-rhodamine (ROX)-labeled MapMarker1000 molecular weight standards (BioVentures). The raw capillary electrophoresis data was processed using Attagraph software (Attagene).
For the compound `Nc1ccc(Cl)cc1Cl`, the call was inactive.
The same measure, in the same setting: to `CC(=O)CC(N)=O` belongs “inactive”.
The same measure, in the same setting: with `CC1OC1C1CCC2(C)OC2C1` (stereo not given) the entry was “inactive”.
Still for that read-out and setting: to `COC=O` belongs “inactive”.
As to `CC(C)=CCCC(C)C=O` (stereo not given), the call was inactive.
Take `CC(=O)[C@@]1(O)CC[C@H]2[C@@H]3C[C@H](C)C4=CC(=O)C=C[C@]4(C)[C@@]3(F)[C@@H](O)C[C@@]21C`: the result was inactive.
Regarding `Cc1ccc(C(C)c2ccc(C)c(C)c2)cc1C`, the half-maximal activity concentration (AC50) is 100 µM (active).
Turning to `CCCCCCC1(C)CCC(=O)O1` (stereo not given), the outcome was inactive.
Still for that read-out and setting: with `[Cl][Nd]([Cl])[Cl]` the entry was “inactive”; with `O=C(c1ccccc1)c1ccc(O)c(O)c1O`, “inactive”; with `COC(=O)/C=C/C(C)=C\C=C\C(C)=C\C=C\C=C(C)\C=C\C=C(C)\C=C\C(=O)O`, “inactive”.
Still for that read-out and setting: to `Cc1cccc(N(C)C(=S)Oc2ccc3ccccc3c2)c1` belongs “inactive”; to `CC(C)(c1cc(Br)c(OCCO)c(Br)c1)c1cc(Br)c(OCCO)c(Br)c1`, “inactive”.
As for `O=CN1CCCCC1`, the compound was classed as inactive.
Same read-out and setting: to `O=C1Nc2ccccc2C1(c1ccc(O)cc1)c1ccc(O)cc1` belongs “inactive”; to `C1CN(SSN2CCOCC2)CCO1`, “inactive”; to `C(=CC=Nc1ccccc1)C=CNc1ccccc1`, “inactive”.
The same measure, in the same setting: to `COCc1c(C(C)C)nc(C(C)C)c(/C=C/[C@@H](O)C[C@@H](O)CC(=O)O)c1-c1ccc(F)cc1` belongs “inactive”; to `FC(F)=C(F)OC(F)(F)C(F)(F)C(F)(F)F`, “inactive”.
On the same count and under the same terms, with `CC(C)=CCC[C@H](C)CCO` the entry was “inactive”.
With `C1=Cc2ccccc2C1`, the result was inactive.
The same measure, in the same setting: to `COc1ccc2nc(N)sc2c1` belongs “inactive”; to `O=S(=O)(O)c1cc(S(=O)(=O)O)c2ccc3c(S(=O)(=O)O)cc(S(=O)(=O)O)c4ccc1c2c43`, “inactive”; to `Cc1cc(C)c(C)cc1C`, “inactive”.
For `CC(=O)Nc1ccc2c(c1)Cc1cc(NC(C)=O)ccc1-2`, the outcome was inactive.
In the case of `CC(C)c1ccc2c(c1)CC[C@H]1[C@](C)(CN)CCC[C@]21C`, the outcome was inactive.
Still for that read-out and setting: with `O=C1c2ccccc2C(=O)C1c1nc2ccccc2c(Br)c1O` the entry was “inactive”; with `COc1ccc([C@@H]2CC(=O)c3c(O)cc(O[C@@H]4O[C@H](CO[C@@H]5O[C@@H](C)[C@H](O)[C@@H](O)[C@H]5O)[C@@H](O)[C@H](O)[C@H]4O)cc3O2)cc1OC`, “inactive”.
Consider `CCCCNc1ccc(NCCCC)c2c1C(=O)c1ccccc1C2=O`, for which the call was inactive.
Consider `O=P(O)(O)Oc1ccccc1`, for which the compound was called inactive.
Still for that read-out and setting: to `O=C1CCCC1` belongs “inactive”; to `CC(=O)c1ccc2c(c1)CCCC2`, “inactive”.
In the case of `NC(=O)N=NC(N)=O`, the call was inactive.
Regarding `C=C(C)C(=O)OCCOc1ccccc1`, the compound was called inactive.
`CCCCC(CC)CCC(CC(C)C)OS(=O)(=O)O` (stereo not given): the outcome was inactive.
`O=C1CCCN1CCO`: the call was inactive.
Still for that read-out and setting: with `[Cl][In]([Cl])[Cl]` the entry was “inactive”; with `CC(C)CCCCCOC(=O)CCS`, “inactive”; with `COCCCOCCCOC`, “inactive”.
Same read-out and setting: with `C=CCOCC(O)CCl` (stereo not given) the entry was “inactive”.

For the origin of these results see PubChem BioAssay (EPA / NIEHS).
